Results: PubChem BioAssay (NCATS)
Results filed as inconclusive are left out. Entries that show only a call come without a potency. Activity calls are given as the source filed them. Calls follow the shape of the dose curve; as a rule, active = well fitted inhibition curve with a large enough effect; inconclusive = small, poorly fitted or top-dose-only effect; inactive = no such curve, though single readings can be large or run the other way.

Legend:
[1] = qHTS assay for measurement of the activity of small molecule inhibitors on Zika virus induced Caspase-3 activity in human iPSC derived neural progenitor cells (hNPCs) (AID 1224857); also: nearly all actives have a fitted effect of over 65% in size; also: potency is read from the fitted curve at half-maximal effect
Procedure, shortened: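 Human iPSC-derived neural progenitor cells pretreated 1 hr with compounds, then infected with Zika virus (2 FFU/cell) for 6 hours at 37 C. Caspase-3/7 measured by Caspase-Glo luminescence; % inhibition calculated from induction scaled to uninfected (0%) and infected (100%) wells.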

[2] = qHTS assay for measurement of the activity of small molecule inhibitors on Zika virus induced Caspase-3 activity in human astrocytoma cells (AID 1224859)
Procedure, shortened: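 SNB-19 astrocytoma cells, 250/well, pretreated 1 h with compounds, then Zika virus at 2 FFU/cell for 6 h at 37 C; Caspase-Glo 3/7 luminescence after 30 min; percent inhibition normalised to uninfected and infected controls.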

SMILES	Potency [1]	outcome [2]
Clc1ccc(N2CC3CCC(C2)N3)nn1	inactive	inactive
CCN1C[C@@]2(COC)C3[C@@H](OC)C4[C@H]1C3([C@@H]1C[C@@]3(O)[C@H](OC(=O)c5ccccc5)[C@@H]1[C@]4(OC(C)=O)[C@@H](O)[C@@H]3OC)[C@H](OC)C[C@H]2O	inactive	
CN1CC[C@@]2(C)c3cc(OC(=O)Nc4ccccc4)ccc3N(C)[C@@H]12	10 µM (active)	
C[C@H](N)Cc1cccc(C(F)(F)F)c1	inactive	inactive
CC(N)c1cccc(Cl)c1Cl (configuration not stated)	inactive	inactive
Nc1ncnc2c1ncn2[C@@H]1O[C@H](COP(=O)(O)CP(=O)(O)OP(=O)(O)O)C(O)[C@H]1O (some centres not stated)	inactive	
CCNC(=O)[C@H]1O[C@@H](n2cnc3c(N)ncnc32)[C@H](O)C1O (some centres not stated)	inactive	
O=C1/C(=C/c2ccccc2)C[C@@]2(O)[C@H]3Cc4ccc(O)c5c4[C@@]2(CCN3CC2CC2)[C@H]1O5	inactive	
CC1OC1P(=O)(O)O (configuration not stated)	inactive	
C[C@]12Cc3cn4c(nc3C=C1CCC1C2CC[C@@]2(C)[C@H]1CC[C@@]2(O)C#N)nc1ccccc14 (some centres not stated)	inactive	inactive
Cc1c2ccncc2c(C)c2c1[nH]c1ccccc12	inactive	inactive
C=CCN1C[C@@H](C)N([C@H](c2ccc(C(=O)N(CC)CC)cc2)c2cccc(OC)c2)C[C@@H]1C	inactive	inactive
O=c1ccc2[nH]cc(C3=CCNCC3)c2[nH]1	inactive	
N=C(N)c1ccc(CS(=O)(=O)F)cc1	inactive	inactive
CCN(CC)c1ncnc2c1ncn2[C@@H]1O[C@H](COP(=O)(O)OP(=O)(O)C(Br)(Br)P(=O)(O)O)[C@@H](O)[C@H]1O	inactive	
